Each structure is given as a SMILES string. The campaign covered roughly 16,000 compounds. About 5,700 (36%) were called active. Inconclusive results (about 24%) are left out. The list shows a part of the results. A number with no mark means an inactive call. Calls come from the whole dose curve; as a rule, active = well fitted curve in the direction sought with a large enough effect; inconclusive = small, poorly fitted or top-dose-only effect, or effect the other way; inactive = no such curve, though single readings can be large or run the other way.

From PubChem BioAssay AID1851 (National Center for Advancing Translational Sciences (NCATS), 2009) come the findings set out here.
% is set by controls: 0 for no effect and ±100 for the full control effect.

The target in this assay is Cytochrome P450 1A2 (Homo sapiens) (UniProt P05177). Nature of the assay: Cytochrome panel assay with activity outcomes. The conditions noted are these: recombinant CYP, pro-luciferin dealkylation, luminescence, p450-cyp1a2; series mostly up to 57.1 µM; activity, negative = inhibition: at the top concentration.
Cytochrome P450 1A2 (Homo sapiens), sequence (P05177 whole entry, looked up): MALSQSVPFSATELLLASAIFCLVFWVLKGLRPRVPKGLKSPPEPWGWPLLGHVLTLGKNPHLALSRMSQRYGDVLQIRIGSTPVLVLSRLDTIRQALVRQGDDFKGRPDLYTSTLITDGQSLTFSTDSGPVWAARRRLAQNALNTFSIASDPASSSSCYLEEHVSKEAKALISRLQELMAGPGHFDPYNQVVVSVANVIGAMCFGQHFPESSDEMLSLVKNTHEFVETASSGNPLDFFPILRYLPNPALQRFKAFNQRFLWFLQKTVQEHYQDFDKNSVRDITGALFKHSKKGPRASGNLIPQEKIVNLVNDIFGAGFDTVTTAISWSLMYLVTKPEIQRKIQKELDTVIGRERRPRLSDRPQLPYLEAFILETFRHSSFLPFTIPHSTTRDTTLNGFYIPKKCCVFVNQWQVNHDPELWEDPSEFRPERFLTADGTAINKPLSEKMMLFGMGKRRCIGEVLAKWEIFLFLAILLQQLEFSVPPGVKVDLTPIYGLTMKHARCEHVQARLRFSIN
For orientation: AC50 means the midpoint of the concentration-response curve, whichever way the signal moves. For the molecule `CCC/C=C(\CCC)C(NS(=O)(=O)c1cccs1)c1ccc(C(=O)OC)cc1` (stereo not given), the AC50 was 12.6 µM (active). For `Cc1cc2c(nc1C)CCCN2CC(O)CN1CCCc2nc(C)c(C)cc21`, the activity, negative = inhibition is -4.54% [at 11.4 µM]. On the same count and under the same terms, the same measure for `COc1cccc(Cn2c(=O)c(-c3cc(F)cc(F)c3)nc3cnc(N4CCN(C)CC4)nc32)c1`: -16.9%.

`CCC(=O)c1ccc2c(c1)N(CCCN(C)C)c1ccccc1S2`: the half-maximal activity concentration (AC50) was 0.631 µM (active). With `Cn1c(Oc2ccccc2)c(C=O)c2ccccc21`, the AC50 was 7.08 µM (active).

As for `CSc1ccccc1NC(=O)CSCc1ccc(C)cc1`, the AC50 was 7.08 µM (active). For the molecule `N[C@@H](Cc1nn[nH]n1)C(=O)O`, the activity, negative = inhibition is -8.69% [at 11.4 µM].

As to `C[C@@H](N=C(N)N)C(=O)O`, the activity, negative = inhibition was -4.5% [at 11.4 µM].

Consider `COc1ccc(-n2c(N)c(C(=O)NCc3ccco3)sc2=S)cc1`, for which the AC50 was 11.2 µM (active). As to `O=C(Cn1cnc2ccccc2c1=O)Nc1nnc(SCc2ccccc2)s1`, the “activity, negative = inhibition” value is -19.6%. As to `Cc1ccc(-c2cccc(OC(=O)c3ccccc3F)c2)cc1`, the AC50 is 1.26 µM (active). Turning to `CCn1c(SCC(=O)N2CCN(S(=O)(=O)c3ccccc3)CC2)nnc1-c1cccs1`, the “activity, negative = inhibition” value is -26.8%.

Consider `CC(=C\C(=O)O)/C(=C/c1ccccc1)C(=O)O`, for which the “activity, negative = inhibition” value is -20.1%.

Consider `Cc1ccc(/C=N/NC(=O)C2CCN(Cc3ccc(F)cc3Cl)CC2)o1`, for which the “activity, negative = inhibition” value is -26%. The same measure, in the same setting: with `FC(F)(F)c1ccc(/C=N/N2CCN(Cc3cccc4ccccc34)CC2)cc1` the figure was -19.8%. Turning to `COCC(=O)N1CCN(c2ccc([N+](=O)[O-])cc2)CC1`, the “activity, negative = inhibition” value was -1.44%. In the case of `CC(C)C(NC(=O)C12CC3CC(CC(C3)C1)C2)C(=O)NC1=NCCS1` (stereo not given), the “activity, negative = inhibition” value is -16.5%.

As to `N[C@@H](CSCc1ccccc1)C(=O)O`, the activity, negative = inhibition is -9.6% [at 11.4 µM]. Consider `Cc1ccc(/C=N\NC(=O)c2cc(OCC(F)(F)F)ccc2OCC(F)(F)F)cc1`, for which the “activity, negative = inhibition” value was -18.2%.

Take `CCCCn1c(NCc2ccccc2NS(=O)(=O)c2ccc(C)cc2)nc2ccccc21`: the “activity, negative = inhibition” value is 4.94%. Consider `CC(=O)N1CCC2(CC1)CN(c1ccccc1)C2`, for which the “activity, negative = inhibition” value was -1.03%. With `COc1cccc([C@@H]2Oc3ccc(Br)cc3C(=O)[C@H]2O)c1`, the activity, negative = inhibition was -3.35% [at 11.4 µM]. `O=C(NC12CC3CC(CC(C3)C1)C2)C12CC3CC(C1)CC(n1cnc(Cl)n1)(C3)C2`: the “activity, negative = inhibition” value is -11.9%. On to `CC(=O)c1ccc(-n2c(CCC(=O)O)ccc2-c2cccs2)cc1`, for which the AC50 is 14.1 µM (active). Turning to `O=C(Cc1ccccc1)N/N=C\c1ccc(Br)o1`, the AC50 is 4.47 µM (active). In the case of `COC(=O)c1ccc(-n2cncn2)c(F)c1`, the AC50 is 0.708 µM (active). For the molecule `Cc1noc(C)c1-c1cc(Nc2ccccc2)ncn1`, the AC50 was 1.26 µM (active). For `CO[C@@H]1COC(=O)CC=C[C@@H](C)[C@@H]2C=C[C@@H](O)[C@@H](COC(=O)C/C=C\[C@H]1C)O2`, the activity, negative = inhibition is -5.43% [at 11.4 µM]. `COc1ccccc1CC(=O)O/N=C(\N)Cc1cccc2ccccc12`: the AC50 was 11.2 µM (active). Turning to `COC(=O)N1CC(=O)N(OC)C1c1ccc(Cl)cc1Cl` (stereo not given), the “activity, negative = inhibition” value was -9.57%. Take `COc1ccccc1CN1CC[C@@]2(CCCN(C(=O)c3cccn3C)C2)C1`: the “activity, negative = inhibition” value is 2.49%.

With `Cc1cc(C)c(S(=O)(=O)N2CCN(c3ccc([N+](=O)[O-])c(NCc4ccco4)c3)CC2)c(C)c1`, the “activity, negative = inhibition” value is -24.1%. As to `COc1ccc(CNc2ccnc(-c3ccc(N(C)C)cc3)n2)c(OC)c1`, the AC50 was 3.16 µM (active). As to `C[C@@H](Cc1ccccc1)Nc1ncnc2c1ncn2[C@@H]1O[C@@H](CO)[C@H](O)[C@@H]1O`, the “activity, negative = inhibition” value is 1.16%.

For the molecule `CCc1ccc(CSc2nccn2-c2ccccc2)cc1`, the AC50 is 1.26 µM (active).

On to `Cc1onc(-c2c(Cl)cccc2Cl)c1C(=O)N1CCc2ccccc2C1`, for which the “activity, negative = inhibition” value was -17.5%. Consider `Cc1noc(C)c1C(=O)N1CCC2(CCCN(C(c3ccccc3)c3ccccc3)C2)CC1`, for which the “activity, negative = inhibition” value was -8.2%. For `COc1cccc(C(=O)Nc2cc(C(F)(F)F)ccc2Cl)c1`, the AC50 was 2.51 µM (active).

Regarding `CC(C)NC(=O)c1ccc(-c2cccc(C(F)(F)F)c2)o1`, the AC50 is 0.398 µM (active). With `CN(C(=S)Nc1ccccc1F)C1(c2ccccc2Cl)CCCCC1=O` (stereo not given), the “activity, negative = inhibition” value is -2.66%. Take `COC(=O)N1CCC2(CC1)CCN(C(c1ccccc1)c1ccccc1)CC2`: the “activity, negative = inhibition” value is 1.02%. As to `c1ccc(CNc2ncncc2-c2cccnc2)cc1`, the AC50 was 2.51 µM (active). For the molecule `Cc1ccccc1-c1nccc(NCCN2CCOCC2)n1`, the AC50 is 5.01 µM (active). For `c1coc(CN2CCN(C(c3cccs3)c3nnnn3C3CCCC3)CC2)c1` (stereo not given), the “activity, negative = inhibition” value was -10.2%.

As for `COC(=O)N1CCC2(CCCN(Cc3nccs3)C2)CC1`, the “activity, negative = inhibition” value is -13.7%. Regarding `CC1(C)[C@@H]2CC[C@@](C)(C2)[C@H]1OC(=O)c1ccccc1C(=O)O`, the “activity, negative = inhibition” value was 2.82% [at 11.4 µM]. Turning to `CCOC(=O)/C(=C/Nc1ccccc1)[N+](=O)[O-]`, the AC50 was 2.82 µM (active).

For `O=C(c1cccc(F)c1)N1CCC2(CCCN(Cc3nccs3)C2)CC1`, the “activity, negative = inhibition” value was 7.3%. For `CCCCN(C(=O)Nc1ccc(OCC)cc1)C1CCN(C(C)=O)CC1`, the AC50 entry was “inactive”.

On to `Cc1ccc(Cc2cnc(NC(=O)c3cccs3)s2)cc1`, for which the AC50 was 1.41 µM (active). On to `O=C(CCc1ccc(O)cc1)c1c(O)cc(O)cc1O`, for which the AC50 was 6.31 µM (active).

`COc1ccc2c(c1)C(c1ccc([N+](=O)[O-])cc1)=NNC(c1ccco1)=N2`: the AC50 is 5.01 µM (active). The same measure, in the same setting: the same measure for `O=C(NCc1ccccn1)c1cc(-c2ccccc2Cl)on1`: 3.55 µM (active).

As to `CN(C)c1ccc(-c2cc(Nc3ccc(F)cc3)ncn2)cc1`, the AC50 is 0.398 µM (active).

As to `Cc1ccccc1-n1cnc2cc(NCc3cccs3)ccc21`, the AC50 is 5.62 µM (active). In the case of `CO/N=C\c1ccc(C(=O)N2[C@H](c3ccc(C)cc3)[C@@H](C)CC[C@H]2C(=O)OC)cc1`, the activity, negative = inhibition is -13.4% [at 11.4 µM]. Take `CC(CCc1ccccc1)NC(=O)C(=O)NCCO` (stereo not given): the “activity, negative = inhibition” value was -14%.

`c1ccc(Nc2nc(-c3cccnc3)nc3ccccc23)cc1`: the AC50 is 0.398 µM (active). In the case of `CN(C)C(=O)CCc1nc(-c2ccc(C(C)(C)C)cc2)no1`, the AC50 was 6.31 µM (active). Turning to `Cn1ncc([N+](=O)[O-])c1C(=O)Nc1ccc2c(c1)OCCO2`, the AC50 is 1.26 µM (active). For `CCOC(=O)c1sc(NC(=O)CSc2n[nH]c(-c3ccc(Cl)cc3Cl)n2)c(C#N)c1C`, the AC50 was 14.1 µM (active).

For `Cc1nc2cnc(N3CCOCC3)nc2n(CCC#N)c1=O`, the concentration at half-maximal activity (AC50) was 12.6 µM (active). Regarding `CN1C(=C2C(=O)OC(C)(C)OC2=O)Sc2ccccc21`, the AC50 was 11.2 µM (active). For the molecule `O=C(O)C1C2C=CC(C2)C1C(=O)N1CCN(C/C=C/c2ccccc2)CC1` (stereo not given), the AC50 entry is “inactive”.

Take `COC(=O)[C@@]1(Cc2ccccc2)[C@H]2c3cc(C(=O)N4CCCC4)n(Cc4ccc(C(F)(F)F)nc4)c3C[C@H]2CN1C(=O)c1ccccc1`: the “activity, negative = inhibition” value is -10.8%. Regarding `COc1ccccc1OCCCCCc1c(C)n[nH]c1C`, the concentration at half-maximal activity (AC50) is 1.78 µM (active).

Regarding `CNc1ccnc(-c2ccccc2C(F)(F)F)n1`, the AC50 is 12.6 µM (active).

For the molecule `OC[C@@H]1O[C@@H](n2cnc3c(NC4CCCCC4)ncnc32)[C@@H](O)[C@H]1O`, the “activity, negative = inhibition” value was -19.5%. In the case of `Clc1ccc2c(c1)C(c1cccs1)=NNC(c1cccnc1)=N2`, the AC50 is 3.16 µM (active). On to `CCOC(=O)c1nnn(-c2nonc2N)c1-c1ccc(C)cc1`, for which the AC50 is 0.891 µM (active). `O=c1cc(N2CCCCC2)c(-c2ccccc2)nn1Cc1ccccc1Cl`: the AC50 is 1.26 µM (active).

Consider `CC(C)=CCC/C(C)=C/CO/N=C1/C[C@@H](O)[C@@H](O)[C@@H]2[C@@H]3C(=O)N(Cc4ccc5c(c4)OCO5)C(=O)[C@H]3CC[C@H]12`, for which the activity, negative = inhibition was -9.49% [at 11.4 µM]. On to `CCNc1ncc2nc(-c3ccc(F)cc3)c(=O)n(C)c2n1`, for which the AC50 is 0.501 µM (active). In the case of `O=C(Nc1cccc2nsnc12)c1ccc(-c2cccc(Cl)c2)o1`, the AC50 was 2 µM (active). For `O=C(NCc1ccccc1)C(c1ccncc1)N(C(=O)c1csnn1)C1CC1` (stereo not given), the “activity, negative = inhibition” value is -5.19%. As to `COC(=O)c1[nH]c2ccc(Br)cc2c1NC(=O)CN1CCCc2ccccc21`, the AC50 was 5.01 µM (active).

For `O=C(Cc1ccccc1)N/N=C/c1cc(Br)c(Br)o1`, the AC50 is 2.24 µM (active). As for `O=C(O)CC[C@@]1(c2ccccc2)NC(=O)NC1=O`, the activity, negative = inhibition was -11.4% [at 11.4 µM]. Still for that read-out and setting: with `CCNc1ncc2nc(-c3ccc(Cl)cc3)c(=O)n(Cc3cccc(OC)c3)c2n1` the figure was -13.6%; with `CC(=O)Nc1ccc(S(=O)(=O)N2CCC(N(C)CCC(C)C)CC2)cc1`, -6.77%; with `COC(=O)[C@@H]1O[C@@H](c2c(OC)c(OC)c(C)c(OC)c2OC)[C@H](C)[C@@H](O)[C@@H]1C`, -4.49% [at 11.4 µM].

For the molecule `CCCC[C@@H]1CN2[C@H](c3ccc(Br)cc3)[C@@H](C)CC[C@H]2C(=O)O1`, the activity, negative = inhibition is -6.09% [at 11.4 µM]. Regarding `NS(=O)(=O)c1ccc(N=Nc2c(O)c(C(=O)O)cc3ccccc23)cc1`, the activity, negative = inhibition is -20.8% [at 11.4 µM].

With `COc1cc2cc(CN(CCCO)S(=O)(=O)c3ccccc3Cl)c(=O)[nH]c2cc1OC`, the “activity, negative = inhibition” value was -22.7%. Consider `COc1ccc(C2CC(C(F)(F)F)n3nc(C(=O)N(C)Cc4cn(C)nc4C)c(Cl)c3N2)cc1` (stereo not given), for which the “activity, negative = inhibition” value is -44.6%. Turning to `COc1cc2c(cc1OC)CN(C(=S)Nc1ccccc1)CC2`, the AC50 is 12.6 µM (active). For the molecule `COc1ccc(C(C(=O)NCc2ccccc2)N(Cc2cccs2)C(=O)c2cnccn2)cc1` (stereo not given), the “activity, negative = inhibition” value was 7.23%. The same measure, in the same setting: the same measure for `CCOc1cc(NC(=O)c2ccccc2[N+](=O)[O-])c(OCC)cc1NC(=O)CC(C)C`: -11.8%; for `CC(=O)c1cn(CC(=O)Nc2c(C)cccc2C)c2ccccc12`: -15.1%.

On to `O=c1[nH]c(=S)c2[nH]c(=O)n(-c3ccccc3)c2[nH]1`, for which the activity, negative = inhibition was -1.84% [at 11.4 µM]. Regarding `CC(C)c1cc(C(F)(F)F)nc(NNc2nc(C(C)C)cc(C(F)(F)F)n2)n1`, the “activity, negative = inhibition” value was -41.5% [at 11.4 µM]. For `COc1ccc(C2C(C(=O)c3ccco3)=C(O)C(=O)N2Cc2cccnc2)cc1OC` (stereo not given), the “activity, negative = inhibition” value was 6.62%.

Consider `CCNC(=O)C1CC(=O)OC12CCCCC2` (stereo not given), for which the AC50 entry was “inactive”. Take `Cc1nc2ccccn2c1C(=O)CSc1ccccc1Cl`: the AC50 was 8.91 µM (active). On the same count and under the same terms, with `Cc1c(OCC(F)(F)F)ccnc1CSc1nc2ccccc2[nH]1` the figure was 3.55 µM (active).

`CC12CCC(C(=O)Nc3cccc4ccccc34)(C1Br)C2(C)C` (stereo not given): the AC50 is 22.4 µM (active). Turning to `NC(N)=NC(N)=Nc1ccc(S(N)(=O)=O)cc1`, the activity, negative = inhibition is -9.8% [at 11.4 µM].

As for `O=C(c1ccncc1)N1CCC2(CCN(Cc3nccs3)CC2)CC1`, the “activity, negative = inhibition” value was -21.6%.

For `CC(=O)OC[C@@H]1O[C@@H](O/N=C2/C[C@@H](O)[C@@H](O)[C@@H]3[C@H]4C(=O)N(c5ccc(F)cc5F)C(=O)[C@@H]4CC[C@H]23)[C@H](OC(C)=O)[C@H](OC(C)=O)[C@@H]1OC(C)=O`, the activity, negative = inhibition is -3.19% [at 11.4 µM]. For `CCCCCCCCC(=O)NCc1cc(OC)c(O)cc1I`, the AC50 is 12.6 µM (active).
